Laboratory results: PubChem BioAssay (NCI)
This is part of a sample that, as a whole, favours compounds with a hit. Of some 79,000 tested, about 15% had one in any assay. Rule as the data show it: active = growth inhibition above about 70%; inactive = the rest.

Legend:
[1] = NCI Yeast Anticancer Drug Screen. Data for the rad50 strain (AID 155);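 also: 0% = growth of vehicle-only cultures of the same strain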; conditions: S. cerevisiae rad50 strain growth inhibition; at 50.0 µM; hits give high values
Method in brief: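 Vehicle-treated cultures provide the reference for the growth inhibition reported for compound-exposed, repair-deficient yeast.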

[2] = NCI Yeast Anticancer Drug Screen. Data for the mec2-1 strain (AID 157); conditions: S. cerevisiae mec2-1 strain, at 50.0 µM, hits give high values
Method in brief: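 Test agents were screened against the mec2-1 yeast strain, with defined DNA repair or cell cycle alteration. Growth was scored as inhibition against vehicle-only controls.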

[3] = NCI Yeast Anticancer Drug Screen. Data for the sgs1 mgt1 strain (AID 161);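 also: 0% = growth of cultures given vehicle only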; conditions: S. cerevisiae sgs1 mgt1 strain, at 50.0 µM, hits give high values
Method in brief: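 Read-out: growth inhibition vs vehicle controls. Cells: mutant yeast strain deficient in DNA damage repair.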

[4] = NCI Yeast Anticancer Drug Screen. Data for the cln2 rad14 strain (AID 165);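 also: 0% = growth equal to vehicle treated cultures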; conditions: S. cerevisiae cln2 rad14 strain, at 50.0 µM, hits give high values
Method in brief: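 Growth of compound-exposed yeast (cln2 rad14 genotype) measured and expressed as inhibition relative to vehicle.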

[5] = NCI Yeast Anticancer Drug Screen. Data for the bub3 strain (AID 167); conditions: S. cerevisiae bub3 mutant strain, at 50.0 µM, hits give high values
Method in brief: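 Mutant yeast screening strain plus compound; vehicle-treated cultures serve as the 0% inhibition reference.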

[6] = NCI Yeast Anticancer Drug Screen. Data for the mlh1 rad18 strain (AID 175); conditions: S. cerevisiae mlh1 rad18 strain growth inhibition; at 50.0 µM; hits give high values
Method in brief: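 In this whole-cell yeast screen, a strain with altered DNA damage repair is challenged with compound, and its growth is measured against matched vehicle-treated controls.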

Measured: growth inhibition

CCC(=O)OCCOC(=O)CC
inactive: [1] 26.8% | [2] 16.7% | [3] 6.9% | [4] 18.6% | [5] 23.6% | [6] 9.25%

CC1(C)OC2COC3(COC(C)(C)O3)C(O)C2O1 (stereo not given)
inactive: [1] -9.05% | [2] 0.2% | [3] 4.15% | [4] -3.7% | [5] -6.2% | [6] -24.8%

O=C(Nc1cccc(O)c1)c1ccccc1Cl
inactive: [1] 9.3% | [2] -6% | [3] -15.4% | [4] -86.3% | [5] -11.9% | [6] -30.1%

CC1OC(OC23C(=O)CC(C)(O)CC2(O)C=CC2=C3C(=O)c3ccc(C4CC(OC5CCC(OC6CC(O)C(O)C(C)O6)C(C)O5)C(O)C(C)O4)c(O)c3C2=O)CCC1O (stereo not given)
inactive: [1] 1.4% | [2] -7.95% | [3] 5.75% | [4] -0.5% | [5] -0.25% | [6] 18.1%

CCOC(=O)CCC(=O)OCC
inactive: [1] 21.6% | [2] 7.05% | [3] 0% | [4] 16.9% | [5] 9.85% | [6] 10.6%

CN(C)N=Nc1ccccc1
inactive: [1] 38.2% | [2] -14.2% | [3] 0% | [4] 15.4% | [5] -1.65% | [6] 29.2%

N#C/C(=C1\OC(=O)C(c2ccc(Br)cc2)=C1O)c1ccc(Br)cc1
inactive: [1] 8.15% | [2] 2.45% | [3] -4% | [4] 5.3% | [5] -3.85% | [6] 26.4%

CS(=O)(=O)OC1CC/C=C\CCC1OS(C)(=O)=O (stereo not given)
inactive: [1] 1.3% | [2] 14.5% | [3] 12.3% | [4] -9.35% | [5] -15.4% | [6] -15.6%

Cc1nn(CCO)c2nc(N)nc(N)c12
inactive: [1] 2.05% | [2] 3.35% | [3] -0.4% | [4] -1.45% | [5] -6.35% | [6] -3.2%

CCOC(=O)Cc1[nH]c(C(=O)OCC)c(CC(=O)OCC)c1C(=O)OCC
inactive: [1] 6.3% | [2] 8.45% | [3] 8.3% | [4] -4.2% | [5] 0.1% | [6] 15.7%

c1ccc(B2OB(c3ccccc3CN3CCCC3)OB(c3ccccc3CN3CCCC3)O2)c(CN2CCCC2)c1
inactive: [1] 21% | [2] 4.15% | [3] 0.05% | [4] 17.1% | [5] 0.75% | [6] 15.4%

COC1=C(c2ccccc2)P(=O)(Cc2ccccc2)C(C)C1 (stereo not given)
inactive: [1] -6.95% | [2] 12.2% | [3] 24.6% | [4] -9.1% | [5] 48.3% | [6] 1.9%

CCCCCOC(=O)Nc1ccc(OCC)cc1
inactive: [1] -9.15% | [2] -4.95% | [3] -3.15% | [4] -21.9% | [5] -1.3% | [6] -4.25%

CC(=O)Nc1ccc(OC(=O)Nc2ccc(C)c(NC(=O)Oc3ccc(NC(C)=O)cc3)c2)cc1
inactive: [1] 6.35% | [2] -6.95% | [3] 6.15% | [4] 24.5% | [5] 17.2% | [6] 7.25%

CN1CCCN(C)CCCN(C)CCCN(C)CCC1
inactive: [1] -19.8% | [2] -2.45% | [3] 7.6% | [4] -4.65% | [5] -24.6% | [6] 11.8%

CC(C)CSc1nc2ccc(N=Cc3ccccc3O)cc2s1
inactive: [1] -29.4% | [2] -5.5% | [3] -11.3% | [4] -13% | [5] 8.75% | [6] -17.3%

CCN(CC)C(=O)c1ccc(C)c(N=NN(C)C)c1
inactive: [1] -5.7% | [2] -36.2% | [3] -20.9% | [4] -0.15% | [5] -19.9% | [6] -8.75%

CC1(C)SCCNC1=O
inactive: [1] 3.35% | [2] 8.45% | [3] 8.8% | [4] 11.8% | [5] 15.8% | [6] 4.75%

CC1COCOC1c1ccc2c(c1)OCO2 (stereo not given)
inactive: [1] 17.6% | [2] 4% | [3] 6% | [4] 9.45% | [5] -9.45% | [6] -15.8%

Cc1ccc(-c2n[nH]c(=O)n2N2C(=O)C=CC2=O)cc1
inactive: [1] -9.05% | [2] -20.6% | [3] -26.3% | [4] -1.2% | [5] -15.4% | [6] -59.9%
